Shown are actives, neighbours in structure and some others; about 3.5% of the full set was active somewhere.
TEAD-YAP inh: TEAD-YAP interaction inhibition; inhibition, % at 9.12 µM; 640,000 tested, 1.4% active; HEK-TIYL cells, TEAD-Gal4/YAP UAS-luciferase luminescence; in the data active means inhibition above about 32%;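 further: 0% = median of test compound wells and 100% = reference inhibitor wells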
MITF inh: inhibitors of human MITF. AlphaScreen MITF homodimerization, bead proximity signal. O75030. 650,000 tested, 0.91% active. inhibition, % at 2.6 µM; in the data active means inhibition above about 50%;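 further: 0% = vehicle wells with protein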
Target sequence (O75030 whole entry, looked up): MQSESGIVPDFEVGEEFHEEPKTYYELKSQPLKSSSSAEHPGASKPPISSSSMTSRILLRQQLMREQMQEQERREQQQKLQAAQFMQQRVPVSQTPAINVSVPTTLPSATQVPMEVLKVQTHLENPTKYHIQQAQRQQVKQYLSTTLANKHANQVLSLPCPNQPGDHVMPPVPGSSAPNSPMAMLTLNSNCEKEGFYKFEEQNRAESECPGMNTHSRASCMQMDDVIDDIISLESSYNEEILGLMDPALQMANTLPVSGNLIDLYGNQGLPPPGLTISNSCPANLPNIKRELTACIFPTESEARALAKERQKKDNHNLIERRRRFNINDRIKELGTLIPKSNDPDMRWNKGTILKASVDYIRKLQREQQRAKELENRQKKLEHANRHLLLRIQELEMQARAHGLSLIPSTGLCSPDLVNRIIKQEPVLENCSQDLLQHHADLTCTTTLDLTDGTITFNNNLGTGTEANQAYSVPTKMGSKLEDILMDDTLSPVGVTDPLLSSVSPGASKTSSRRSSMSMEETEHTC
FBW7 act: human FBW7 E3 ligase activation, primary screen | Q969H0 | AlphaScreen FBW7–phospho-cyclin E peptide binding, activator screen | normalized activity (activation), % at 26.1 µM | 650,000 tested, 0.13% active | AID 1259310; in the data active means normalized activity above about 1.9%;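 further: purified mutant Fbw7 with reduced substrate affinity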
GPR151 activ: activates the human receptor GPR151; Q8TDV0; PathHunter beta-arrestin GPR151 cells, luminescence; activation, % at 11.2 µM; 650,000 tested, 1% active; in the data active means activation above about 4.9%;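 further: 0% = median of compound wells and 100% = cells with positive control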
* marks the source's active call; other numbers are inactive results; ! = not confirmed by another sample.

SMILES | TEAD-YAP inh | MITF inh | FBW7 act | GPR151 activ
CCC(C)N1C(=O)S/C(=C/c2cc(C)n(-c3ccccn3)c2C)C1=O (centres undefined) | 41* | 7 | 0 | 2
CCOc1ccc(/C=C/C(O)=C2/C(=O)NC3(C)CC2c2ccccc2O3)cc1OC (centres undefined) | 49* | -14 | 0 | -1
C/C(=N\NC(=O)c1ccc([N+](=O)[O-])cc1Cl)c1ccc(O)cc1O | 20 | 5 | 0 | -1
CCCOCc1cc(CN2CCCCC2)c(O)c2ncccc12 | 71* | 106* | -1 | 4
COc1ccc(O)c(C(=O)c2cnn(C(=O)C(=O)Nc3ccc(C)cc3)c2)c1 | -4 | 5 | 0 | -1
Cc1cc(-c2ccc(S(=O)(=O)N3CCc4ccccc43)cc2)on1 | 58* | 15 | 0 | -1
COc1ccc(-n2nc(C(=O)NCC(=O)Nc3ccc(C)cc3Br)c3ccccc3c2=O)cc1OC | -1 | -16 | 0 | 2
O=C(O)CCC(=O)N1N=C(c2ccccc2)CC1c1ccccc1 (centres undefined) | -7 | 13 | 1.9* | 0
COc1cc(C2/C(=C(/O)c3ccc(Cl)cc3)C(=O)C(=O)N2CCO)ccc1O (centres undefined) | 9 | 12 | 1 | -1
COc1cncc(-c2cnn3ccc(Nc4ccc(N5CCOCC5)cc4)nc23)c1 | 39* | 7 | 0 | 0
O=C(CC1C(=O)NCCN1C1Cc2ccccc2C1)NCCc1cccs1 (centres undefined) | 4 | -10 | 0 | 2
O=S(=O)(Nc1ccc(OCc2ccccc2)cc1)c1ccc(Br)cc1 | -3 | 0 | 0 | 1
COCC(C)n1c(C)cc(C(=O)COC(=O)c2cccn2C)c1C (centres undefined) | 67* | 11 | 0 | -2
CC(=O)c1ccccc1OCCCN1CCOCC1 | 6 | 31 | 0 | -1
O=C(CCCCC(=O)N/N=C/c1ccccc1O)N/N=C/c1ccccc1O | 40* | 7 | -1 | 1
Cc1ncn(-c2ccc(Nc3nccc(Nc4ccccc4-c4ccn[nH]4)n3)cc2)n1 | 64* | 1 | 0 | 2
CCN1C(=O)/C(=C\c2cc(C)n(-c3ccccc3F)c2C)C(C(=O)OC)=C1C | 38* | 18 | 0 | -1
Cc1ccc2nc(-c3ccc(SCC(=O)O)nc3)[nH]c2c1 | -4 | -10 | 0 | -1
O=C(COc1ccccc1Cl)Nc1nccs1 | 91* | 19 | 0 | -11
Cc1cc(C(=O)N=c2sc3cc4c(cc3n2C)OCCO4)nn1C | 38* | 6 | 0 | -4
CCC(CC)C(=O)N1c2ccccc2C(=C2SC(C(=O)OC)=C(C(=O)OC)S2)C(=S)C1(C)C | 4 | 55* | 0 | 1
CCOc1cccc(/C=N/NC(=O)c2ccccc2O)c1O | 88* | 41 | -1 | -8
N#Cc1c(N)nc(SCC(=O)O)c(C#N)c1-c1ccc(O)cc1 | -3 | -9 | 0 | 5
COc1ccc(OC)c(/C=C2\SC(=Nc3ccc(O)cc3)NC2=O)c1 | 54* | 5 | 0 | 1
COc1cc(Nc2nc(NCCc3ccc(O)cc3)c3ncn(-c4ccsc4)c3n2)cc(OC)c1OC | 36* | 3 | 0 | -1
SMILES | TEAD-YAP inh | MITF inh | FBW7 act | GPR151 activ
OCCN1CCN(c2cc(-c3ccccc3F)nc(-c3cccnc3)n2)CC1 | 5 | -5 | 0 | 1
CCc1ccc(NS(=O)(=O)c2ccc3[nH]cc(C(=O)N4CCCCC4)c(=O)c3c2)cc1 | -1 | -5 | 0 | 0
C=CCN=c1scc(-c2ccco2)n1/N=C/c1cccs1 | 34* | 22 | -1 | 1
CN(c1ccccc1)S(=O)(=O)c1c[nH]c(=O)[nH]c1=O | -3 | 3 | 0 | -1
C=CCn1c(SCC(=O)Nc2cccc(C)c2)nnc1-c1ccccc1O | 13 | 6 | 0 | 1
COC(=O)C1=C(C)NC2=C(C(=O)CC(C)(C)C2)C1c1cccc(Cl)c1Cl (centres undefined) | 2 | 0 | 2.0* | 1
COc1ccc(S(=O)(=O)N2CCN(Cc3ccccc3Br)CC2)cc1 | 4 | 18 | 0 | -1
O=[N+]([O-])c1ccc2ncnc(Nc3ccc(F)cc3F)c2c1 | 35* | -7 | 0 | 0
COc1ccccc1/C=N/NC(=O)c1[nH]nc(-c2ccccc2)c1C | -59 | 10 | 0 | -2
COC(=O)c1ccc(COC(=O)c2sccc2C)cc1 | -25 | -7 | 0 | -10
CC(=O)N1CCC(Oc2ccc(C(=O)NCCc3ccccc3)cc2)CC1 | -15 | -16 | 0 | 3
O=C(Nc1ccc(-c2nc3cccnc3s2)cc1)c1ccccc1 | -48 | -3 | 0 | -3
CC(=O)c1c(C)[nH]c(C(=O)COC(=O)c2c(C)nn(-c3ccccc3)c2C)c1C | 49* | 22 | 0 | 3
CCOc1ccc(C(=O)CSCCC(=O)O)cc1 | 35* | 7 | 0 | 0
COc1cccc(CN2CCN(c3ncccn3)CC2)c1 | -6 | 30 | 0 | 0
Nc1nc(NCc2ccccc2)cc(N2CCCC2CO)n1 (centres undefined) | 45* | -8 | 1 | 1
Cc1cc(NCCCn2ccnc2)n2nc(C)c(-c3ccc(F)cc3)c2n1 | -18 | 10 | 0 | 1
COc1ccc(/C=C/C(=O)NCC2CCC3(CCN(Cc4ccccc4)CC3)O2)cc1 (centres undefined) | -2 | 5 | 0 | 1
O=C(CSc1n[nH]c(-c2ccccc2)n1)Nc1ccccc1Cl | -8 | 4 | 1 | -2
COc1ccccc1-n1c(SCC(=O)Nc2nccs2)nnc1-c1cccnc1 | 56* | 0 | 0 | 0
O=C(CCC(=O)Nc1ccc(OCc2ccccc2)cc1)NCC1CCCO1 (centres undefined) | -1 | 0 | 0 | 1
O=C(c1cccnc1)N1CCN(S(=O)(=O)c2ccccc2[N+](=O)[O-])CC1 | -7 | -24 | 0 | 0
Cc1cc(-c2cnc(C)nc2C2CCCN(CC(N)=O)C2)on1 (centres undefined) | -7 | 1 | 1 | 0
Cc1ccccc1OC(C)C(=O)O/N=C(\N)c1ccccn1 (centres undefined) | -28 | 8 | 1 | 0
Fc1ccc(CN2CCC(N3CCN(Cc4ccccc4)CC3)CC2)cc1 | 11 | 43 | 0 | 0
SMILES | TEAD-YAP inh | MITF inh | FBW7 act | GPR151 activ
COc1ccc(OC)c(NC(=O)CN2CCC(c3nc4ccc(Cl)cc4[nH]3)CC2)c1 | -26 | 26 | 0 | 0
COCCNC(=O)CC[C@H]1CN(Cc2cccc(Cl)c2)CC[C@H]1N1CCCC1 | 9 | 5 | 0 | -1
COc1ccc(/C=C/C(=O)c2cccc([N+](=O)[O-])c2)c(OC)c1 | -13 | 18 | 0 | 0
C=CCn1c(NCc2ccc(OC)c(OC)c2)nc2ccccc21 | 5 | 13 | 0 | 0
O=C1c2ccccc2NC2(CCCCC2)N1c1ccc(O)cc1 | 58* | -13 | 0 | -2
COc1ccc(O)c(/C=N/NC(=O)c2ccccc2O)c1 | 65* | 43 | 1 | 1
c1cnc2ccc(Nc3nc4ncnc(Nc5ccc(N6CCOCC6)cc5)c4[nH]3)cc2c1 | 36* | 5 | 3.9* | -2
